# Out of some 5,500 compounds screened, about 2,000 (36%) were called active. Roughly 18% stayed inconclusive and do not appear here. The list shows a part of the results. Values without a mark were called inactive. Cut-off read from the data, not from the text of the source: active = normalized growth mostly below about 0.91 (no sharp cut-off); inconclusive = no clear call, values can overlap the other calls; inactive = mostly above about 0.92.
# Assay: chemical genetic growth profiling, strain panel (AID 1159580);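 note: tested at 20 µM; growth read once vehicle control cultures reached saturation at 30 °C; 1 = growth at the plate median or of vehicle wells; lower values mean less growth of the strain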
# Settings: S. cerevisiae deletion strains, growth OD
# [1] = locus YHR030C, strain SLT2, active compounds read low
# [2] = locus YHR079C, strain IRE1, active compounds read low
# [3] = locus YJL095W, strain BCK1, active compounds read low
# [4] = locus YJR066W, strain TOR1, active compounds read low
# [5] = locus YLR113W, strain HOG1, active compounds read low
# [6] = locus YNL183C, strain NPR1, active compounds read low
# [7] = locus YOR231W, strain MKK1, active compounds read low
# [8] = locus YPL256C, strain CLN2, active compounds read low
smiles,measurement,setting,value
CC(N)C(=O)NC(Cc1ccccc1)C(=O)O (centres undefined),normalized growth,[1],0.937
same,normalized growth,[2],0.952
same,normalized growth,[3],0.96
same,normalized growth,[4],0.886
same,normalized growth,[5],1.02
same,normalized growth,[6],0.89
same,normalized growth,[7],0.982
same,normalized growth,[8],0.925
O=C1C(=O)N(CN2CCc3c([nH]c4ccccc34)C2C(F)(F)F)c2ccc(F)cc21 (centres undefined),normalized growth,"locus YAR019C, strain CDC15, active compounds read low",0.978
same,normalized growth,"locus YBL105C, strain PKC1, active compounds read low",0.983
same,normalized growth,"locus YBR135W, strain CKS1, active compounds read low",0.982
same,normalized growth,"locus YBR136W, strain MEC1, active compounds read low",0.974
same,normalized growth,"locus YBR160W, strain CDC28, active compounds read low",0.962
same,normalized growth,"locus YDL017W, strain CDC7, active compounds read low",0.983
same,normalized growth,"locus YDL028C, strain MPS1, active compounds read low",0.975
same,normalized growth,"locus YDL101C, strain DUN1, active compounds read low",0.988
same,normalized growth,"locus YDL108W, strain KIN28, active compounds read low",0.973
same,normalized growth,"locus YDL132W, strain cdc53, active compounds read low",0.972
same,normalized growth,"locus YDL214C, strain PRR2, active compounds read low",0.841
same,normalized growth,"locus YDR052C, strain DBF4, active compounds read low",0.991
same,normalized growth,"locus YDR054C, strain cdc34, active compounds read low",0.974
same,normalized growth,"locus YDR226W, strain ADK1, active compounds read low",0.98
same,normalized growth,"locus YDR477W, strain SNF1, active compounds read low",0.86
same,normalized growth,"locus YER123W, strain YCK3, active compounds read low",0.692
same,normalized growth,"locus YER133W, strain GLC7, active compounds read low",0.894
same,normalized growth,"locus YFL009W, strain cdc4, active compounds read low",0.977
same,normalized growth,"locus YFL029C, strain CAK1, active compounds read low",0.959
same,normalized growth,"locus YFR003C, strain YPI1, active compounds read low",0.981
same,normalized growth,"locus YFR019W, strain FAB1, active compounds read low",0.839
same,normalized growth,"locus YFR028C, strain CDC14, active compounds read low",0.963
same,normalized growth,"locus YGR040W, strain KSS1, active compounds read low",0.891
same,normalized growth,"locus YGR052W, strain FMP48, active compounds read low",0.804
same,normalized growth,"locus YGR092W, strain DBF2, active compounds read low",0.612
same,normalized growth,[1],0.329 (active)
same,normalized growth,[2],0.667
same,normalized growth,"locus YHR082C, strain KSP1, active compounds read low",0.614
same,normalized growth,"locus YHR205W, strain SCH9, active compounds read low",0.795
same,normalized growth,"locus YIL147C, strain SLN1, active compounds read low",0.982
same,normalized growth,[3],0.791
same,normalized growth,"locus YJL128C, strain PBS2, active compounds read low",0.934
same,normalized growth,"locus YJL157C, strain FAR1, active compounds read low",0.886
same,normalized growth,"locus YJR016C, strain ILV3, active compounds read low",0.993
same,normalized growth,"locus YJR066W, strain TOR1 (second series), active compounds read low",0.825
same,normalized growth,[4],0.784
same,normalized growth,"locus YKL048C, strain ELM1, active compounds read low",0.879
same,normalized growth,"locus YKL067W, strain YNK1, active compounds read low",0.865
same,normalized growth,"locus YKL101W, strain HSL1, active compounds read low",0.711 (active)
same,normalized growth,"locus YKL193C, strain SDS22, active compounds read low",0.972
same,normalized growth,"locus YKL203C, strain TOR2, active compounds read low",0.934
same,normalized growth,[5],0.726 (active)
same,normalized growth,"locus YLR133W, strain CKI1, active compounds read low",0.836
same,normalized growth,"locus YLR403W, strain SFP1, active compounds read low",0.942
same,normalized growth,"locus YML070W, strain DAK1, active compounds read low",0.716
same,normalized growth,"locus YMR001C, strain CDC5, active compounds read low",0.962
same,normalized growth,"locus YMR205C, strain PFK2 (second series), active compounds read low",0.888
same,normalized growth,"locus YMR277W, strain FCP1, active compounds read low",0.947
same,normalized growth,"locus YNL006W, strain LST8, active compounds read low",0.982
same,normalized growth,"locus YNL020C, strain ARK1, active compounds read low",0.741
same,normalized growth,"locus YNL161W, strain CBK1, active compounds read low",0.979
same,normalized growth,[6],0.666
same,normalized growth,"locus YNL207W, strain RIO2, active compounds read low",0.983
same,normalized growth,"locus YNL222W, strain SSU72, active compounds read low",0.98
same,normalized growth,"locus YNL307C, strain MCK1 (second series), active compounds read low",0.682
same,normalized growth,"locus YOL078W, strain AVO1, active compounds read low",0.972
same,normalized growth,"locus YOL136C, strain PFK27, active compounds read low",0.711
same,normalized growth,"locus YOR061W, strain CKA2, active compounds read low",0.917
same,normalized growth,"locus YOR119C, strain RIO1, active compounds read low",0.907
same,normalized growth,[7],0.8
same,normalized growth,"locus YOR329C, strain SCD5, active compounds read low",0.994
same,normalized growth,"locus YPL031C, strain PHO85, active compounds read low",0.82
same,normalized growth,"locus YPL153C, strain RAD53, active compounds read low",0.74
same,normalized growth,"locus YPL204W, strain HRR25, active compounds read low",0.798
same,normalized growth,"locus YPL209C, strain IPL1, active compounds read low",0.987
same,normalized growth,[8],0.471 (active)
same,normalized growth,"locus YPR025C, strain CCL1, active compounds read low",0.993
same,normalized growth,"locus YPR106W, strain ISR1, active compounds read low",0.978
same,normalized growth,"locus YPR111W, strain DBF20, active compounds read low",0.969
same,normalized growth,"strain NNK1, active compounds read low",0.981
same,normalized growth,"strain TSCII, active compounds read low",0.958

# Reference: PubChem BioAssay AID1159580 (chemical genetic matrix, 2015)
